Shown are actives, neighbours in structure and some others; about 3.8% of the full set was active somewhere.
Y pestis TopoI – Y. pestis Topo-I inhibition via cleavage products. Y. pestis Topo-I cleavage product accumulation, plate reader. activity, % at 10 µM. 360,000 tested, 0.064% active; in the data active means activity above about 50%, passing the limit was not always enough
GDH-TPI counter – GDH-TPI coupled enzyme inhibition counter-screen. 360,000 tested, 1.2% active. GDH-TPI coupled enzyme counterscreen, NADH absorbance. inhibition, % at 4.8 µM; in the data active means inhibition above about 30%;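 further: 0% = DMSO wells and 100% = wells lacking the enzyme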
PrPC TRFRET – reduces human prion protein on the cell surface | P04156 | cell surface PrPC, TR-FRET read-out | inhibition, % at 13.8 µM | 370,000 tested, 0.43% active | AID 720596; in the data active means inhibition above about 24%; further: 0% = median of the test wells and 100% = reference compound wells
Mtb hypoxia rep – inhibitors of hypoxia-regulated fluorescent reporter in Mycobacterium tuberculosis | M. tuberculosis hypoxia-regulated fluorescent reporter, fluorescence | fluorescence inhibition, % (test concentration not listed) | 300,000 tested, 0.1% active; in the data active means fluorescence inhibition mostly above about 23%, no sharp cut-off; inactive means mostly below about 17%
FBA Mtb inh – inhibits M. tuberculosis FBA enzyme; purified M. tuberculosis FBA, fluorescence read-out; inhibition, % at 1 µM; AID 588726; 360,000 tested, 2.3% active; in the data active means inhibition above about 27%;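 further: 0% = vehicle and 100% = reference inhibitor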
Target sequence (P9WQA3 whole entry, looked up): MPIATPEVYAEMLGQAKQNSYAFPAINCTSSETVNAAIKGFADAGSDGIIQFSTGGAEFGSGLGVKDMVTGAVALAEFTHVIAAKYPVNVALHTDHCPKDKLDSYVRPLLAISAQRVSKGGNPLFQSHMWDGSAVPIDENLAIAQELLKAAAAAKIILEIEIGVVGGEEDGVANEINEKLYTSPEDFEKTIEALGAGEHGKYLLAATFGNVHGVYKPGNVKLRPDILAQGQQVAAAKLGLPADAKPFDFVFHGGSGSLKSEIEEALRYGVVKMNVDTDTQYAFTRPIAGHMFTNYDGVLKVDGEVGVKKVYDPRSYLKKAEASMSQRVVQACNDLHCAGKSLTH
PrP 5UTR inh – suppresses PrP 5' UTR mRNA reporter expression; 340,000 tested, 0.35% active; AID 488862; cell-based PrP 5' UTR mRNA reporter, plate reader; inhibition, % (no concentration beside the values); in the data active means inhibition above about 52%; further: 0 = median of the neutral control wells
The depositor's hits bear a star; nt = no result shown; + = active, no number.

SMILES	Y pestis TopoI	GDH-TPI counter	PrPC TRFRET	Mtb hypoxia rep	FBA Mtb inh	PrP 5UTR inh
N#C/C(=C\c1cccs1)C(=O)NCc1cccnc1	6.1	35.8*	-5.7	-8.5	-1.3	-24.2
COc1ccc(/C=C/C(=O)Nc2ccccc2C(F)(F)F)cc1OC	-6.9	31.4*	8.6	-2.2	10.0	11.0
COc1cc2oc3ccccc3c(=O)c2cc1OC	7.7	21.6	nt	nt	+	-27.6
Cc1cc(=O)[nH]c(N/N=C/c2ccc(N(C)C)cc2)n1	-7.0	35.0*	-3.5	nt	13.6	-12.8
CCOc1ccccc1N(C(=O)c1snc(C(N)=O)c1N)C(CC)C(=O)NC1CCCC1 (stereo not drawn)	10.5	17.2	-4.6	nt	-1.8	6.1
CC(C)(O[C@@H]1O[C@H](CO)[C@@H](O)[C@H](O)[C@H]1O)[C@H]1Cc2cc3ccc(=O)oc3cc2O1	-4.7	32.6*	-0.5	nt	+	-5.4
COC(=O)C(Cc1ccccc1)NC(=O)Cn1ccc(NC(=O)OCc2ccccc2)nc1=O (stereo not drawn)	nt	nt	nt	9.0	nt	nt
O=C(Cc1ccc(Cl)cc1)NN=Cc1cccs1	nt	nt	nt	0.0	nt	nt
Cc1cc(Br)ccc1Nc1nc(N)nc(N)c1N=O	-9.6	32.5*	-19.1	2.2	5.3	-19.5
O=C(Cn1nnc(-c2ccccc2)n1)NNC(=O)c1ccc(Br)cc1	55.7*	-9.3	7.7	1.2	-0.8	-32.9
Cc1cc(=O)[nH]c(N/N=C/c2cc(C)n(CC(F)(F)F)c2C)n1	5.8	40.3*	1.4	nt	2.9	nt
COc1ccc(/C=C/C(=O)Nc2cc(S(=O)(=O)N3CCOCC3)ccc2OC)cc1	9.6	30.8*	9.5	6.6	-2.8	11.4
C/C(C=NNC(=O)Cc1cccn1C)=C\c1ccco1	nt	nt	nt	3.4	nt	nt
c1ccc2nc(-c3ccncc3)ccc2c1	-1.1	-2.4	-6.9	3.4	-1.6	-44.5
CC(C)OC(=O)c1cc(C(=O)c2cc(F)ccc2O)coc1=N	0.3	36.4*	0.6	4.2	5.1	-2.2
CC(C(=O)NCCc1c[nH]c2ccccc12)C1C[C@]1(C)C(NC(=O)OCc1ccccc1)c1ccccc1 (stereo partly drawn)	nt	nt	nt	-2.8	nt	nt
O=C1OCCN1C(=O)C1C(c2ccc(F)cc2)C(c2ccc(F)cc2)=NN1c1ccccc1 (stereo not drawn)	nt	nt	nt	1.1	nt	nt
COc1ccc(/C=C2\SC(=O)N(CCNC(=O)Cn3cnnn3)C2=O)cc1	0.0	22.3	nt	1.2	-1.8	-78.8
COc1ccc(/C=N/NC(=O)c2nnn(-c3nonc3N)c2-c2cccs2)c(OC)c1	7.9	46.1*	0.1	nt	-1.0	-35.6
COc1ccc(C(O)=C2C(=O)C(=O)N(CCN(C)C)C2c2ccccc2)cc1Cl (stereo not drawn)	nt	nt	nt	9.4	nt	nt
Cc1ccc(C(=O)N/N=C\c2ccc(-c3ccc(Cl)c(Cl)c3)o2)cn1	-10.2	62.8*	-4.7	nt	4.2	-19.5
CC(C)CC1CN=C(N)N1CC1CCCN1CC(C)N1CC(Cc2ccccc2)N(CCc2ccc(Cl)c(Cl)c2)C1=N (stereo not drawn)	nt	nt	nt	91.5*	nt	nt
COc1ccc(/C=C/C(=O)Nc2ccccc2C(=O)N2CCCC2)cc1	10.4	36.4*	-4.2	13.5	-1.4	-11.4
CC(=O)COc1ccc2c(C)c(C)c(=O)oc2c1	-4.3	11.8	4.8	nt	131.3*	-14.1
CCOc1cc(/C=N/NC(=O)c2ccccc2-n2cccc2)ccc1O	0.0	27.3	2.0	nt	-1.3	-14.6
SMILES	Y pestis TopoI	GDH-TPI counter	PrPC TRFRET	Mtb hypoxia rep	FBA Mtb inh	PrP 5UTR inh
O=c1oc2ccccc2c2c1C(O)CO2 (stereo not drawn)	8.2	0.0	-0.5	7.3	1.6	-0.5
COc1cccc(NC(=O)N2CCCC2C(=O)Nc2ccc3c(c2)OCO3)c1 (stereo not drawn)	3.3	5.3	10.8	15.6	2.6	-3.9
Nc1ccc(C(=O)NN=Cc2ccc(N3CCOCC3)s2)cc1	nt	nt	nt	6.5	nt	nt
COc1ccc(CCNC(=O)c2c(N)n(CCN3CCOCC3)c3nc4ccccc4nc23)cc1	35.8	-1.3	0.2	8.0	20.8	-9.8
COc1ccc(-c2nc3ccccc3o2)cc1OC	15.7	-5.2	-15.2	nt	9.9	-47.7
Nc1nc2ccc(-c3nc4ccccc4o3)cc2s1	-3.1	40.6*	10.0	3.5	+	-73.4
CCOC(=O)c1cc2c(=O)n3ccccc3nc2n(C(C)C)c1=NC(=O)c1ccco1	-3.0	4.3	-17.1	1.4	+	-6.0
C#CCOCCOCCOCCNc1nc(N2CCN(C(=O)Cn3cc(CCCCN)nn3)CC2)nc(N2CCN(C(=O)C(C(C)C)n3cc(CCO)nn3)CC2)n1 (stereo not drawn)	nt	nt	nt	3.7	nt	nt
COc1ccc(N2CCN(c3ccc(NC(=O)c4ccc5c(c4)OCO5)cc3C#N)CC2)cc1	-7.3	-4.1	nt	nt	1.8	13.0
O=C(Cn1cnc([N+](=O)[O-])n1)NN=Cc1ccc2ccccc2c1	nt	nt	nt	13.4	nt	nt
Cc1cccc(NC(=S)N(Cc2ccco2)C(C)c2cccs2)c1 (stereo not drawn)	18.7	16.1	4.1	4.1	1.6	-1.8
CCOC(=O)N=Nc1c(O)n(C)c2ccccc12	-4.5	13.3	-14.4	-4.2	-1.4	-10.4
CCN(CC)CCCNC(=O)c1ccccc1C	-5.2	12.0	-5.4	-0.8	1.8	-7.8
CCN1CCN(c2ncc(C(=O)Nc3ccccc3C(=O)OC)c3ccccc23)CC1	23.6	31.2*	-6.6	nt	8.9	-0.7
CCCCN1CCNCC1Cc1ccccc1 (stereo not drawn)	nt	nt	nt	3.0	nt	nt
O=c1oc2c(CN3CCCCC3)c(O)ccc2cc1-c1nc2ccccc2[nH]1	-2.4	-3.7	-7.7	-1.1	2.1	-15.4
C=CCNC(=S)NN=Cc1ccc(-c2cccc([N+](=O)[O-])c2)o1	nt	nt	nt	7.2	nt	nt
CCOc1ccc(/C=C/C(=O)N2CCOCC2)cc1OC	-2.7	32.2*	-6.5	-4.9	6.1	4.7
Cc1cccc(C)c1OCC(=O)NN=Cc1cc2c(cc1[N+](=O)[O-])OCO2	nt	nt	nt	7.9	nt	nt
COc1ccc(C2/C(=C(/O)c3ccc(C)cc3)C(=O)C(=O)N2C)cc1 (stereo not drawn)	3.6	32.5*	-0.8	nt	-0.8	-12.7
COc1ccc(NC(=O)C=Cc2ccc(Br)o2)cn1	nt	nt	nt	8.7	nt	nt
COc1ccc(C(=O)/C=C\N2CCOCC2)cc1	3.5	33.3*	-2.1	nt	-0.6	-18.5
O=C(O)c1cc(NN=Cc2ccc(N3CCOCC3)cc2)ccc1Cl	nt	nt	nt	-0.7	nt	nt
COC(=O)C1=C(C(=O)OC)C2N(Cc3ccccc3)c3ccccc3[C@@]23CC(C(=O)OC)N(C(=O)c2cccs2)C3=N1 (stereo partly drawn)	nt	nt	nt	4.0	nt	nt
COc1cc2nc(N(C)C)nc(N)c2cc1OC	-2.6	10.3	7.4	nt	79.8*	-22.8
C=CCC[C@@H](Cc1ccc(F)cc1)C(=O)OC[C@H](C)NC(=O)[C@H](CC=C)CC(=O)N(CCO)Cc1ccccc1	14.7	3.6	7.2	nt	133.5*	-15.1
CN1C(C(=O)Nc2ccccn2)=C(O)c2ccccc2S1(=O)=O	4.1	33.3*	-4.4	-1.6	-2.2	-14.6
COc1ccc(-c2cc(-c3ccccc3)c(C#N)c(S(C)=O)n2)cc1 (stereo not drawn)	38.8	31.4*	-3.5	nt	+	-14.1
